According to PubChem BioAssay (EPA / NIEHS):
Several values for one entry are separate records, joined by “and”; a condition that tells them apart may be missing. Equal entries are not always repeated. Results filed as inconclusive are left out. Where a structure was tested more than once in an assay, its records may differ in their call. Activity calls are given as the source filed them. Rule for the calls, unless noted: active = hit-call score of the fitted dose curve at least 0.9, where 1 is the maximum; inactive = score below 0.9.

Key:
[1] = target: Myc proto-oncogene protein (Homo sapiens) (UniProt P01106); assay: ATG_Myc_CIS: Attagene CIS-FACTORIAL HepG2 Assay for human Myelocytomatosis (Myc) Proto-Oncogene Transcription Factor (AID 2282990); settings: HepG2, Attagene cis-reporter transcription factor activity; actives raise or lower the signal
Sequence of Myc proto-oncogene protein (Homo sapiens) (P01106 whole entry, looked up): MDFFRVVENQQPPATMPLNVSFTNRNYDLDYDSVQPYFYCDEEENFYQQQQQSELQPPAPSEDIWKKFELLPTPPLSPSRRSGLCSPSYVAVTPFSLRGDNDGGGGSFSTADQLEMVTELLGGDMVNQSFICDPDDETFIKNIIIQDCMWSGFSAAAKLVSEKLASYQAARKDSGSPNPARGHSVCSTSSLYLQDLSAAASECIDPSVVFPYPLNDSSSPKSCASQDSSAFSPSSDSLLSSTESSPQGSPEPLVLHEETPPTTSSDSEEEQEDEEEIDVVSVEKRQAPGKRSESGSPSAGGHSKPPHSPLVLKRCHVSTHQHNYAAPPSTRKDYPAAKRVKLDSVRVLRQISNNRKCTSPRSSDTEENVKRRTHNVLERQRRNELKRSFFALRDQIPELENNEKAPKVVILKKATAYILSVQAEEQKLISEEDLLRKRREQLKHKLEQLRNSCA
How it was run: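 Cells of the HepG2 human liver line bear multiple cis-driven reporter transcription units. Reporter mRNA after 24 h exposure is reverse-transcribed, amplified, labelled and resolved by capillary electrophoresis, with gain- or loss-of-signal fitting relative to DMSO.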

[2] = ATG_Oct_MLP_CIS: Attagene CIS-FACTORIAL HepG2 Assay for human Octamer-Binding Transcription Factor (Oct) (AID 2282993); settings: HepG2 Attagene cis-factorial Oct reporter, mRNA; actives raise or lower the signal
How it was run: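 HepG2 cells transiently transfected with cis-promoter-driven multiplexed reporter transcription units, dosed for 24 h. Reporter mRNA quantified by RT-PCR, fluorescent labelling, HpaI digestion and capillary electrophoresis; bidirectional fits versus DMSO baseline.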

[3] = target: Cellular tumor antigen p53 (Homo sapiens) (UniProt P04637); assay: ATG_p53_CIS: Attagene CIS-FACTORIAL HepG2 Assay for human p53 Transcription Factor (AID 2282994); settings: HepG2 p53 cis-element reporter, Attagene mRNA; actives raise or lower the signal
Sequence of Cellular tumor antigen p53 (Homo sapiens) (P04637 whole entry, looked up): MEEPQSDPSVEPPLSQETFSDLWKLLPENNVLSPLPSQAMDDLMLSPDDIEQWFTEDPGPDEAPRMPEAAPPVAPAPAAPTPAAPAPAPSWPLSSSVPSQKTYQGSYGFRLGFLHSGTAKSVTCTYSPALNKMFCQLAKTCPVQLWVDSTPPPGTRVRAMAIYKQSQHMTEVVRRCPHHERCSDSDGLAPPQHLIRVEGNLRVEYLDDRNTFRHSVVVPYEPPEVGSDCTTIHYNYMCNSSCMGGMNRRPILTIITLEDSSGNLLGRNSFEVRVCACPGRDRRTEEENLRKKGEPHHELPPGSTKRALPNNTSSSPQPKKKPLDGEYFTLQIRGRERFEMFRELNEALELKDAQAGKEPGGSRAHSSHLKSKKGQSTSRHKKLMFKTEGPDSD
How it was run: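 Using HepG2 hepatoma cells carrying cis-acting multiplexed reporters, mRNA induction is detected after a 24 h exposure. Gain- and loss-of-signal responses are fitted relative to DMSO-treated cells.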

[4] = BSK_3C_TissueFactor: BioMAP Diversity Plus: 3C Assay for Tissue Factor Biomarker Activity (AID 2282997); settings: BioMAP 3C HUVEC, tissue factor biomarker readout; actives raise or lower the signal
How it was run: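 Endothelial monolayers (human umbilical vein, primary) are dosed, incubated 24 h, and assayed for Tissue Factor by ELISA; DMSO serves as negative control for bidirectional fitting.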

[5] = BSK_3C_uPAR: BioMAP Diversity Plus: 3C Assay for Urokinase-type plasminogen activator receptor (uPAR) Biomarker Activity (AID 2282998); settings: BioMAP 3C HUVEC, uPAR biomarker ELISA; actives raise or lower the signal
How it was run: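 Human umbilical vein endothelial primary cells were exposed to test chemical for 24 h. Cell-surface uPAR was then quantified by ELISA, and responses were fitted bidirectionally against DMSO as negative control and baseline.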

[6] = BSK_3C_VCAM1: BioMAP Diversity Plus: 3C Assay for Vascular cell adhesion molecule 1 (VCAM1) Biomarker Activity (AID 2282999); settings: BioMAP 3C HUVEC, VCAM1 ELISA, cytokine-stimulated; actives raise or lower the signal
How it was run: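 Endothelial cells from human umbilical vein are treated with test chemical. At 24 h, VCAM-1 is measured by ELISA, and responses in either direction are fitted relative to DMSO.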

[7] = BSK_4H_Eotaxin3: BioMAP Diversity Plus: 4H Assay for Eotaxin 3 Biomarker Activity (AID 2283000); settings: primary human endothelial cells (HUVEC); actives raise or lower the signal
How it was run: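 ELISA quantitation of CCL26 (Eotaxin-3) protein from chemically dosed human vascular endothelial cells at 24 h; increases and decreases both scored relative to DMSO-treated baseline.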

[8] = target: human Peroxisome Proliferator-activated Receptor alpha (PPARa), PPARA (gene 5465) (UniProt Q07869); assay: ATG_PPARa_TRANS: Attagene TRANS-FACTORIAL HepG2 Assay for human Peroxisome Proliferator-activated Receptor alpha (PPARa) (AID 2283001; active = hit-call score of the fitted dose curve at least 0.9, where 1 is the maximum;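 for AC50: potency for gain of reporter signal over DMSO so agonist or activator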)
Sequence of human Peroxisome Proliferator-activated Receptor alpha (PPARa), PPARA (gene 5465) (Q07869 whole entry, looked up, the tested form may be a part): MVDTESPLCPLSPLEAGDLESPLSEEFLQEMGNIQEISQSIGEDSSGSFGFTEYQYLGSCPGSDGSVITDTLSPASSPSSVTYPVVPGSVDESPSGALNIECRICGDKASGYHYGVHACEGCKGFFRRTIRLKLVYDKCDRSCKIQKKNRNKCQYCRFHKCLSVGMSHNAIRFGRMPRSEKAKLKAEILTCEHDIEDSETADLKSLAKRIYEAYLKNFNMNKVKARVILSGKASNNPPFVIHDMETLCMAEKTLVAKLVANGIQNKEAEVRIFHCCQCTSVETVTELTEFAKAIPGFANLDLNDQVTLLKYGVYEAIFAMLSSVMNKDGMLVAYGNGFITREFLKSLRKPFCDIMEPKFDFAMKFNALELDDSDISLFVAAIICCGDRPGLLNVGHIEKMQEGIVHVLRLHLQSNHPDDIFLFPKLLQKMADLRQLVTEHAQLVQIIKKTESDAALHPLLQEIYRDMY
How it was run: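 Read-out is fluorescence of reporter cDNA fragments resolved by capillary electrophoresis after RT-PCR. Human HepG2 liver cells carried transfected PPARa-Gal4 chimera and GAL4-UAS reporter units, treated 24 h; activity scored as increase over DMSO.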

[9] = read-out: Intercellular Adhesion Molecule 1 (ICAM1), ICAM1 (gene 3383); assay: BSK_3C_ICAM1: BioMAP Diversity Plus: 3C Assay for Intercellular Adhesion Molecule 1 (ICAM1) Biomarker Activity (AID 2283003); settings: primary human endothelial cells (HUVEC); actives raise or lower the signal
How it was run: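 HUVEC primary cells stimulated under 3C conditions; ICAM1 measured by ELISA 24 h after compound dosing. Curves fitted bidirectionally against the DMSO baseline. Overt cytotoxicity checked by SRB staining of parallel cultures.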

[10] = BSK_3C_Proliferation: Cell Proliferation Assessment in the BioMAP Diversity Plus: 3C Assay (AID 2283006); settings: primary human endothelial cells (HUVEC);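 for AC50: potency may reflect either rise or fall in cell number versus DMSO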
How it was run: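 Subconfluent HUVEC (3C system) cultured with chemical; relative cell number read at 48 h by sulforhodamine B total-protein staining (0.1% SRB after 10% TCA fixation, 560 nm). Bidirectional fit relative to DMSO.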

[11] = ATG_NFI_CIS: Attagene CIS-FACTORIAL HepG2 Assay for human Nuclear Factor I (NFI) (AID 2282989); settings: HepG2 cis-regulatory reporter, NFI response element transcription; actives raise or lower the signal
How it was run: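 HepG2 cells transiently transfected with cis-element-driven multiplexed reporter transcription units, dosed for 24 h. Reporter mRNA quantified by RT-PCR, fluorescent labelling, HpaI digestion and capillary electrophoresis; bidirectional fit versus DMSO baseline.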

[12] = ATG_NRF2_ARE_CIS: Attagene CIS-FACTORIAL HepG2 Assay for human Nuclear Factor Erythroid 2 Related Factor 2 (NFR2) response to Antioxidant Response Elements (ARE) (AID 2282992); settings: HepG2 Attagene ARE/NRF2 reporter, transcription factor activity; actives raise or lower the signal;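 for AC50: reporter mRNA level measured by RT-PCR and capillary electrophoresis fluorescence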
How it was run: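 Cis-factorial assay: transfected HepG2 reporter library, 24 h dosing, mRNA readout via RT-PCR/CE; DMSO-referenced bidirectional analysis.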

[13] = target: Peroxisome proliferator-activated receptor gamma (Homo sapiens) (UniProt P37231); assay: ATG_PPARg_TRANS: Attagene TRANS-FACTORIAL HepG2 Assay for human Peroxisome Proliferator-activated Receptor-gamma (PPARg) (AID 2283007; active = hit-call score of the fitted dose curve at least 0.9, where 1 is the maximum)
Sequence of Peroxisome proliferator-activated receptor gamma (Homo sapiens) (P37231 whole entry, looked up, the tested form may be a part): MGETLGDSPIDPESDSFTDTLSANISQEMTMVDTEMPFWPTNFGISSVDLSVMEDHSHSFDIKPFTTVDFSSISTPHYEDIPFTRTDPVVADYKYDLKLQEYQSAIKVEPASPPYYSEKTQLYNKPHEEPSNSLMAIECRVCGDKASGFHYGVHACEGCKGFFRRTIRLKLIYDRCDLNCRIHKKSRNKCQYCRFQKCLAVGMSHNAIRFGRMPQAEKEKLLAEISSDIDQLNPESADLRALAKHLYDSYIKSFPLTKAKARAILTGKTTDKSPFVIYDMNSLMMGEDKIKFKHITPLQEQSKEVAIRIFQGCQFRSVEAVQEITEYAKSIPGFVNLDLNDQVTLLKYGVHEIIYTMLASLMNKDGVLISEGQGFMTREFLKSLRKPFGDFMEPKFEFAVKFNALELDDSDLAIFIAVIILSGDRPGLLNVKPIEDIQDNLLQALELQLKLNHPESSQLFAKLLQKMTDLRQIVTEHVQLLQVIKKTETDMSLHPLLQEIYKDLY
How it was run: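 HepG2 cells transiently transfected with multiplexed GAL4-UAS reporter units and exogenous chimeric NR-Gal4 proteins; reporter mRNA quantified after 24 h compound exposure by RT-PCR, fluorescent labelling, HpaI digestion and capillary electrophoresis; gain-of-signal fitted versus DMSO baseline.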

[14] = target: Nuclear receptor subfamily 1 group I member 2 (Homo sapiens) (UniProt O75469); assay: ATG_PXR_TRANS: Attagene TRANS-FACTORIAL HepG2 Assay for human Pregnane X Receptor (PXR) (AID 2283008; active = hit-call score of the fitted dose curve at least 0.9, where 1 is the maximum)
Sequence of Nuclear receptor subfamily 1 group I member 2 (Homo sapiens) (O75469 whole entry, looked up, the tested form may be a part): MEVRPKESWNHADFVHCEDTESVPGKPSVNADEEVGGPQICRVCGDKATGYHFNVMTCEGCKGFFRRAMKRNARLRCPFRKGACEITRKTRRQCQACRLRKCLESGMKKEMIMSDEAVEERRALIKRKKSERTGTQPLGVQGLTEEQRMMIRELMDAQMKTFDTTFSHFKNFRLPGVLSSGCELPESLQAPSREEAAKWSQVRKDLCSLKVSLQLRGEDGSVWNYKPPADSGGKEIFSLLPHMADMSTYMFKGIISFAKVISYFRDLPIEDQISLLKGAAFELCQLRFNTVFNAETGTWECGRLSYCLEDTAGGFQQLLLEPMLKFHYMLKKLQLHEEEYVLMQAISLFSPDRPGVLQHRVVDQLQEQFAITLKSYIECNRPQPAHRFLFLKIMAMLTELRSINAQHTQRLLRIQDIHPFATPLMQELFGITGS
How it was run: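 Fluorescence intensity of FAM-labelled, HpaI-digested reporter amplicons, separated by capillary electrophoresis, quantifies induction. HepG2 cells with PXR-Gal4 trans-reporter system were exposed 24 h; DMSO defines baseline.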

[15] = target: human Retinoic Acid Receptor gamma (RARg), RARG (gene 5916) (UniProt P13631); assay: ATG_RARg_TRANS: Attagene TRANS-FACTORIAL HepG2 Assay for human Retinoic Acid Receptor gamma (RARg) (AID 2283009; active = hit-call score of the fitted dose curve at least 0.9, where 1 is the maximum;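 for AC50: AC50 is for reporter induction above DMSO meaning RARg activation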)
Sequence of human Retinoic Acid Receptor gamma (RARg), RARG (gene 5916) (P13631 whole entry, looked up, the tested form may be a part): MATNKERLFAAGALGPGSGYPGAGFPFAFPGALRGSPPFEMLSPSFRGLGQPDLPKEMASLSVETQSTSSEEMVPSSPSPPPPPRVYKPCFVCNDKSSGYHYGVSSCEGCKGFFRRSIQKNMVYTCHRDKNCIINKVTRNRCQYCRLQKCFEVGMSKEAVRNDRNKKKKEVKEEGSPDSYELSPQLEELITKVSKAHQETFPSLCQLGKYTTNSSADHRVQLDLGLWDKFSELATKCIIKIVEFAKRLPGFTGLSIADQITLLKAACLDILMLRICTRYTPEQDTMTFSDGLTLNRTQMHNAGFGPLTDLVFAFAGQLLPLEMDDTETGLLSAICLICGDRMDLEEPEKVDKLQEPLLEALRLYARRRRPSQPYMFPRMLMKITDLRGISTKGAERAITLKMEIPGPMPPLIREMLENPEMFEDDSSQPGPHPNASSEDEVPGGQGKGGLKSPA
How it was run: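 HepG2 transiently transfected with GAL4-UAS reporter units and chimeric NR-Gal4 constructs; 24 h compound exposure. Reporter mRNA quantified by RT-PCR, FAM labeling, HpaI digestion and capillary electrophoresis; gain-of-signal versus DMSO.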

[16] = target: human Retinoic Acid Receptor beta (RARb), RARB (gene 5915) (UniProt P10826); assay: ATG_RARb_TRANS: Attagene TRANS-FACTORIAL HepG2 Assay for human Retinoic Acid Receptor beta (AID 2283004; active = hit-call score of the fitted dose curve at least 0.9, where 1 is the maximum)
Sequence of human Retinoic Acid Receptor beta (RARb), RARB (gene 5915) (P10826 whole entry, looked up, the tested form may be a part): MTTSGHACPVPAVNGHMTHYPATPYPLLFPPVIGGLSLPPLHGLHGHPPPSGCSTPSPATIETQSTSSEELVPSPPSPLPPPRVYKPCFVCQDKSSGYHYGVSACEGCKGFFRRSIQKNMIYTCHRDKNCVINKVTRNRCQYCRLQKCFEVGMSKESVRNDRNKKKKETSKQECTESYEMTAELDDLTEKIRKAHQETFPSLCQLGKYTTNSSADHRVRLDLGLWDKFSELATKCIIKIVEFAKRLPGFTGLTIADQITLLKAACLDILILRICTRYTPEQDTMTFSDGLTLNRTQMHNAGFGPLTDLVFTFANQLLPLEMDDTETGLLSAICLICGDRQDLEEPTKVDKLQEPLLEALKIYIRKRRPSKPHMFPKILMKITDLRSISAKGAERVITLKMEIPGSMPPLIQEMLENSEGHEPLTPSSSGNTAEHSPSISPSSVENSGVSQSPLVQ
How it was run: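 Fluorescent capillary-electrophoresis detection of GAL4-UAS reporter mRNA defines the endpoint, with induction over DMSO-treated wells scored as activity. Transiently transfected human hepatoma HepG2 cells expressing exogenous NR–Gal4 proteins are exposed to test chemicals for 24 h.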

[17] = target: Retinoic acid receptor alpha (Homo sapiens) (UniProt P10276); assay: ATG_RARa_TRANS: Attagene TRANS-FACTORIAL HepG2 Assay for human Retinoic Acid Receptor alpha (RARa) (AID 2283005; active = hit-call score of the fitted dose curve at least 0.9, where 1 is the maximum)
Sequence of Retinoic acid receptor alpha (Homo sapiens) (P10276 whole entry, looked up, the tested form may be a part): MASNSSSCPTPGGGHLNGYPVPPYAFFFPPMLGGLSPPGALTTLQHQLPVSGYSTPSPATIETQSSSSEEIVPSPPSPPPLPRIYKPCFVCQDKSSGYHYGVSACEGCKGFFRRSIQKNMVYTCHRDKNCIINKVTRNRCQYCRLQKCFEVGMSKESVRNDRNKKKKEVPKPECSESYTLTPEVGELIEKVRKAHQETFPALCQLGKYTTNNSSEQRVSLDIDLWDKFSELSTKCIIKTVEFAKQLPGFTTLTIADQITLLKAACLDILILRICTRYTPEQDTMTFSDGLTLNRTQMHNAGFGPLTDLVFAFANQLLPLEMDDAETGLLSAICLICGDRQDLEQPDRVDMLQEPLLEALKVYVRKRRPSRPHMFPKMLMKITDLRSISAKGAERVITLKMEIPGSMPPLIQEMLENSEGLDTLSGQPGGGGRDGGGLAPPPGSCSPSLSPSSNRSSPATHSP
How it was run: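 Reporter transcripts, measured by RT-PCR with fluorescent labeling and capillary electrophoresis after 24 h dosing, reflect activity of an exogenous human RARa–GAL4 fusion in transiently transfected HepG2. Fitted for increase relative to DMSO.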

[18] = target: human Peroxisome Proliferator-activated Receptor delta (PPARd), PPARD (gene 5467) (UniProt Q03181); assay: ATG_PPARd_TRANS: Attagene TRANS-FACTORIAL HepG2 Assay for human Peroxisome Proliferator-activated Receptor delta (PPARd) (AID 2283002; active = hit-call score of the fitted dose curve at least 0.9, where 1 is the maximum)
Sequence of human Peroxisome Proliferator-activated Receptor delta (PPARd), PPARD (gene 5467) (Q03181 whole entry, looked up): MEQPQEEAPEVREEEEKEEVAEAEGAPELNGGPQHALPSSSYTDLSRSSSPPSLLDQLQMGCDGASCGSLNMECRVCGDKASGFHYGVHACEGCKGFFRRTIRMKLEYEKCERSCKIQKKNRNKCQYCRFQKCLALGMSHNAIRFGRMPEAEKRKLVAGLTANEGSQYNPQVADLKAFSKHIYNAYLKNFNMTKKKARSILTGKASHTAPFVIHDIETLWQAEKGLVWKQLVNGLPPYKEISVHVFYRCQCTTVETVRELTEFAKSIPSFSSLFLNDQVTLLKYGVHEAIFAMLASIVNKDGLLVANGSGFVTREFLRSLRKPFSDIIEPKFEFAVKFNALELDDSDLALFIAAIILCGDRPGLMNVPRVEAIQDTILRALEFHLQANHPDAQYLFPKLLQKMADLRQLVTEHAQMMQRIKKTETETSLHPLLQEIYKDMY
How it was run: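 Cell-based TRANS reporter: HepG2, transient MRTU transfection, 24 h exposure. Readout = reporter mRNA (RT-PCR/CE, 6-FAM). Gain-of-signal fit vs DMSO control.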

[19] = target: human RAR-related Orphan Receptor beta (RORb), RORB (gene 6096) (UniProt Q92753); assay: ATG_RORb_TRANS: Attagene TRANS-FACTORIAL HepG2 Assay for human RAR-related Orphan Receptor beta (RORb) (AID 2283010; active = hit-call score of the fitted dose curve at least 0.9, where 1 is the maximum)
Sequence of human RAR-related Orphan Receptor beta (RORb), RORB (gene 6096) (Q92753 whole entry, looked up, the tested form may be a part): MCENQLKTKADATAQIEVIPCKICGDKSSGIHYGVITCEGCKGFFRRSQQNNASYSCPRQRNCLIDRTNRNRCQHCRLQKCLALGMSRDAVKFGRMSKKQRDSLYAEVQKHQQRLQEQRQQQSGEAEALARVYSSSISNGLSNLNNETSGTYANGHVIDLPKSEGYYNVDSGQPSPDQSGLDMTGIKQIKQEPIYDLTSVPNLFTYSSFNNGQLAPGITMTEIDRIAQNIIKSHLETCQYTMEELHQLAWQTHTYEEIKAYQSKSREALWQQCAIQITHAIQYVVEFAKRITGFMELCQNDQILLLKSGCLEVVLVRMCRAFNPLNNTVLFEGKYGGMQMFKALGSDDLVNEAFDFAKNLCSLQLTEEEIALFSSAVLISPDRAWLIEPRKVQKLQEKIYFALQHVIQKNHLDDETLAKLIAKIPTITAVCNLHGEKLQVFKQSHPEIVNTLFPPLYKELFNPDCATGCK
How it was run: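 HepG2 cells transiently transfected with GAL4-UAS reporter units expressing chimeric NR-Gal4 protein; reporter mRNA measured 24 h after dosing by RT-PCR, 6-FAM labelling and capillary electrophoresis. Gain-of-signal fitted relative to DMSO baseline.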

Measured: AC50

O=C(CCCN1CCC(O)(c2ccc(Cl)cc2)CC1)c1ccc(F)cc1
active: [2] 47.9 µM | [3] 46.2 µM | [4] 15.6 µM | [5] 20 µM | [10] 7.3 µM
inactive: [1] | [6] | [7] | [8] | [9]

O=C(C=C(O)C(F)(F)F)C(F)(F)F
inactive: [11] | [1] | [12] | [2] | [3] | [13] | [14] | [15]

C=CC(=O)OCCN(CC)CC
active: [11] 27.4 µM | [2] 48.9 µM | [3] 169 µM
inactive: [1] | [8] | [16] | [17] | [13] | [15]

Cc1ccccc1OCC(=O)O
inactive: [11] | [1] | [12] | [2] | [18] | [16]

Cn1sccc1=O
active: [11] 163 µM | [1] 187 µM | [2] 171 µM
inactive: [8] | [16] | [14]

NNC(=O)CCCCC(=O)NN
inactive: [11] | [1] | [2] | [8] | [18] | [14] | [15] | [19]

CC(C)c1c(C(=O)Nc2ccccc2)c(-c2ccccc2)c(-c2ccc(F)cc2)n1CC[C@@H](O)C[C@@H](O)CC(=O)O
active: [14] 9.99 µM
inactive: [1] | [2] | [8] | [18]

O=C(NO)c1ccccc1
active: [3] 35.3 µM [middle of 4 runs]
inactive: [11] | [1] | [2] | [4] | [5] | [6] | [7] | [9] | [10] | [14] | [19]

CCCCc1oc2ccccc2c1C(=O)c1cc(I)c(OCCN(CC)CC)c(I)c1
inactive: [1] | [3] | [18] | [14] | [15]
active: [2] 27.3 µM | [4] 10.2 µM | [5] 6.63 µM | [6] 22.6 µM | [7] 19.6 µM | [9] 23.3 µM | [10] 5.66 µM

CC1CCC(C(=O)O)CC1 (stereo unspecified)
inactive: [11] | [1] | [2] | [3] | [18] | [17] | [13]

CCCCCCCCCCCCCCC
inactive: [11] | [1] | [12] | [2] | [4] | [5] | [6] | [7] | [18] | [9] | [10]

CCCCCCCCCCCCCCCCCC[N+](C)(C)Cc1ccccc1
active: [2] 3.19 µM | [4] 1.17 µM | [5] 0.35 µM | [6] 1.91 µM | [7] 2.84 µM | [9] 2.56 µM | [10] 0.281 µM | [13] 83.5 µM | [15] 89.2 µM
inactive: [11] | [1] | [3] | [8] | [16] | [17] | [14]

Cc1[nH]nc2c1N=C(c1ccccc1Cl)c1cc([N+](=O)[O-])ccc1N2
active: [11] 0.554 µM | [1] 0.353 µM | [12] 19.8 µM | [4] 3.97 µM | [5] 4.73 µM | [6] 3.03 µM | [7] 1.4 µM | [10] 0.547 µM
inactive: [2] | [8] | [18] | [9] | [14] | [19]

O=C(CC(=O)C(F)(F)C(F)(F)C(F)(F)F)c1cccs1
inactive: [11] | [1] | [2] | [3] | [18] | [17] | [14] | [15] | [19]
active: [2] 9.28 µM | [4] 29.2 µM and 35.5 µM | [5] 46.7 µM and 30 µM | [6] 45.3 µM and 48.7 µM | [7] 34.6 µM and 39.1 µM | [8] 13.3 µM and 14.1 µM | [9] 46.2 µM and 50 µM | [10] 15.1 µM and 16.5 µM | [13] 5.3 µM and 10.5 µM | [14] 13.9 µM

Nc1ccn([C@@H]2O[C@H](CO)[C@@H](O)C2O)c(=O)n1 (stereo partly specified)
inactive: [11] | [1] | [12] | [2] | [8]
active: [18] 56.6 µM

CN(C)CCOC(c1ccccc1)c1ccccc1
inactive: [1] | [2] | [4] | [5] | [6] | [7] | [9] | [10] | [14] | [15]

CCCCCCCCCCCCOS(=O)(=O)O
inactive: [4] | [5] | [6] | [7] | [9] | [10]
